Assay results as given in PubChem BioAssay (NCI).
Compounds without any hit were thinned out: in the full panel of roughly 79,000, 15% have a hit. Active and inactive are the calls of the source. Cut-off read from the data, not from the text of the source: active = growth inhibition above about 70%; inactive = the rest.

Legend:
[1] = NCI Yeast Anticancer Drug Screen. Data for the rad50 strain (AID 155);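 note: 0% = growth of vehicle-only cultures of the same strain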; details: S. cerevisiae rad50 strain growth inhibition; at 50.0 µM; hits give high values
Method in brief: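 Yeast carrying a defined DNA repair defect were exposed to test compounds, and growth was compared with vehicle-treated controls to give percent inhibition.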

[2] = NCI Yeast Anticancer Drug Screen. Data for the mec2-1 strain (AID 157); details: S. cerevisiae mec2-1 strain, at 50.0 µM, hits give high values
Method in brief: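 Cells of the genetically defined mec2-1 yeast strain are incubated with test compound. Inhibition of growth is calculated against vehicle-treated controls.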

[3] = NCI Yeast Anticancer Drug Screen. Data for the sgs1 mgt1 strain (AID 161);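 note: 0% = growth of cultures given vehicle only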; details: S. cerevisiae sgs1 mgt1 strain, at 50.0 µM, hits give high values
Method in brief: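 Test agents were incubated with a DNA-repair-mutant yeast strain. Growth was then read and compared against vehicle-treated controls.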

[4] = NCI Yeast Anticancer Drug Screen. Data for the cln2 rad14 strain (AID 165);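 note: 0% = growth equal to vehicle treated cultures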; details: S. cerevisiae cln2 rad14 strain, at 50.0 µM, hits give high values
Method in brief: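 The screen exposed genetically defined yeast (cln2 rad14) to test compounds and scored growth inhibition relative to vehicle-treated controls.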

[5] = NCI Yeast Anticancer Drug Screen. Data for the bub3 strain (AID 167); details: S. cerevisiae bub3 mutant strain, at 50.0 µM, hits give high values
Method in brief: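 Compounds were applied to a genetically altered yeast strain carrying a cell-cycle control defect. Growth inhibition was scored against vehicle-treated controls.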

[6] = NCI Yeast Anticancer Drug Screen. Data for the mlh1 rad18 strain (AID 175); details: S. cerevisiae mlh1 rad18 strain growth inhibition; at 50.0 µM; hits give high values
Method in brief: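 Compound-treated yeast growth, normalised to vehicle controls. Strain bears defined DNA repair mutations.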

Measured: growth inhibition

CCOC(=O)c1nc2ccccc2c(=O)n1NC(=S)Nc1ccc(Cl)cc1
inactive: [1] -40.4% | [2] 5.95% | [3] -1.2% | [4] 8.8% | [5] -4.15% | [6] -15%

O=C1C=C(n2ccccc2=O)CCC1
inactive: [1] 8.05% | [2] 2.15% | [3] 11.4% | [4] -29.1% | [5] -1.8% | [6] 0.05%

COC(=O)C(C(=O)C(=O)Nc1nc2ccc([N+](=O)[O-])cc2s1)c1nc2ccc(Cl)cc2[nH]c1=O (stereo not drawn)
inactive: [1] 10.3% | [2] 17.5% | [3] 21.4% | [4] 26.8% | [5] 15% | [6] -3.1%

O=C(O)c1ncn2c(=O)n(CCCl)nnc12
inactive: [1] -18.9% | [2] -16.4% | [3] -15.8% | [4] -27.8% | [5] -0.55% | [6] 9.2%

C=CCN(CC=C)CNC(C)=O
inactive: [1] -9.7% | [2] -14.7% | [3] -8.4% | [4] -17% | [5] -7.55% | [6] -10.8%

Cc1ccc(S(=O)(=O)CCN2CCOCC2)cc1
inactive: [1] 15.3% | [2] -3.15% | [3] 5% | [4] -32.3% | [5] 5.85% | [6] 2.8%

CCCc1c(N)nc(N)nc1N
inactive: [1] 3.4% | [2] 2.05% | [3] -5.7% | [4] -48.6% | [5] 7.4% | [6] -7.65%

COC(=O)/C(C#N)=C1\NC(=O)c2ccccc21
inactive: [1] 30.1% | [2] 16.1% | [3] 11.6% | [4] 30.8% | [5] 11.5% | [6] 26%

CCC(=O)n1ncc2ccc([N+](=O)[O-])cc21
inactive: [1] 3.45% | [2] 5.15% | [3] -2.8% | [4] -105% | [5] -4.45% | [6] -7.5%

c1ccc(-c2cc3c(nn2)[nH]c2ccccc23)cc1
inactive: [1] 14.4% | [2] -1.95% | [3] -2.25% | [4] -30.2% | [5] -15.8% | [6] 8.9%

COC(=O)C1(F)C(=O)NC(=O)NC1OC (stereo not drawn)
inactive: [1] 35.5% | [2] 16.6% | [3] 56.4% | [4] 10.3% | [5] 11.7% | [6] 31%

COC1OC2COC(C2O)C1OS(=O)(=O)c1ccc(C)cc1 (stereo not drawn)
inactive: [1] -3.2% | [2] 9.7% | [3] 9.2% | [4] -46.1% | [5] -12.3% | [6] -13.3%

CC1OC(C)(c2ccc(Cl)cc2)OCC1(C)C (stereo not drawn)
inactive: [1] -2.45% | [2] -1.15% | [3] 2.5% | [4] -26.6% | [5] 17.8% | [6] 16.9%

NC1(c2ccccc2)C2CC3CC(C2)CC1C3 (stereo not drawn)
inactive: [1] 14.1% | [2] 1% | [3] -9.1% | [4] -48.8% | [5] 7.25% | [6] 3.7%

CC(=O)N(CCC(C)C)c1ccccc1
inactive: [1] 10.6% | [2] 11.6% | [3] -0.75% | [4] -43.9% | [5] -6.45% | [6] -6.85%

COc1ccc(-c2cc(-c3ccccc3)n[nH]2)cc1
inactive: [1] 24% | [2] 27.7% | [3] 43.8% | [4] -13.9% | [5] 47.9% | [6] 33.4%

COc1ccc(NC(=O)CC(=O)n2nc(-c3ccccc3)c(N=Nc3ccccc3C)c2-c2ccccc2)cc1
inactive: [1] -1.5% | [2] -2.1% | [3] -0.8% | [4] 7.8% | [5] 21.1% | [6] 6.65%

N#CCCC1(CCC#N)CCCCCCCCC(CCC#N)(CCC#N)C(=O)C1=O
inactive: [1] -8.7% | [2] -7.2% | [3] -5.15% | [4] 6.65% | [5] 2.4% | [6] 14.7%

CN(Cc1ccccc1)C(=O)/C=C/c1ccccc1
inactive: [1] 9.8% | [2] 22.1% | [3] 26.4% | [4] 2.85% | [5] 27.2% | [6] 14.8%

O=C(O/N=C(\c1ccccc1)C(Br)c1ccccc1)c1ccccc1 (stereo not drawn)
inactive: [1] -2.75% | [2] 10.2% | [3] 2.9% | [4] -2.05% | [5] 8.4% | [6] -2.55%

CN(Cc1ccccc1)C(OCc1ccccc1)c1ccccc1 (stereo not drawn)
inactive: [1] 3.15% | [2] -13% | [3] 10.1% | [4] -8.3% | [5] 20.4% | [6] 5.4%

Cc1onc(-c2ccc(-c3noc(C)c3C(=O)O)cc2)c1C(=O)O
inactive: [1] -1.9% | [2] -7.75% | [3] -3.25% | [4] -5.4% | [5] -10.4% | [6] 11.4%

Oc1ccc(Cl)cc1-c1cc(-c2ccccc2)nc(=S)[nH]1
inactive: [1] -12.7% | [2] -34.8% | [3] -17.6% | [4] -0.2% | [5] -1.3% | [6] -3.6%

Cc1ccccc1NC(=O)NN
inactive: [1] -32.1% | [2] -24.1% | [3] -31.4% | [4] 10.8% | [5] -16.6% | [6] -5.35%

N=C(/C(=C/c1cccc2ccccc12)c1ccccc1)c1ccccc1
inactive: [1] 13.8% | [2] 10.2% | [3] 14.1% | [4] -7.6% | [5] -13.7% | [6] 13.6%

CC(=Nc1cc(Cl)cc(Cl)c1)c1ccncc1
inactive: [1] -25.1% | [2] -21.2% | [3] -31.4% | [4] -5.05% | [5] 16.4% | [6] -49.8%

Nc1nnc2cc(Br)ccc2n1
inactive: [1] -6% | [2] -2.55% | [3] 17.7% | [4] 14.2% | [5] 19.5% | [6] 4.45%

CN1C(=O)C(/C=N/NC(=O)c2cccnc2)C(N)N(C)C1=O (stereo not drawn)
inactive: [1] 4.85% | [2] 18.2% | [3] -4.8% | [4] -1.45% | [5] -41.9% | [6] 31.7%

CCOC(=O)c1nc(SC)sc1NC(=O)c1ccccc1[N+](=O)[O-]
inactive: [1] 21.2% | [2] -4.6% | [3] -8.75% | [4] 11.6% | [5] 3% | [6] -2.65%

CC1(C)C=C(C(Br)c2cccc(Cl)c2)C(=O)c2ccccc21 (stereo not drawn)
active: [1] 98.3% | [2] 99.6% | [3] 99.8% | [4] 99% | [5] 98.8% | [6] 99.3%

O=C(NCC1CC1)Nc1cccc2ccccc12
inactive: [1] -19.1% | [2] -3.4% | [3] -2% | [4] -54.7% | [5] -14% | [6] -5.1%

CC1(C)SC2C(C(=O)O)N=C(Cc3ccccc3)N2C1C(=O)O (stereo not drawn)
inactive: [1] 3.2% | [2] -17.9% | [3] -23.4% | [4] 1.45% | [5] -34% | [6] -7.05%

O=C(O)CCNc1ccccc1C(=O)O
inactive: [1] -8.4% | [2] -15.2% | [3] -13.9% | [4] -9.6% | [5] -40.8% | [6] -0.25%

CN(Cc1ccc(Cl)cc1)C(=O)Nc1ccccc1Cl
inactive: [1] 6.7% | [2] 14.7% | [3] 43.3% | [4] 7.35% | [5] 40.2% | [6] 9.95%

Nc1cc2c3c(cccc3c1Br)C(=O)NC2=O
active: [1] 85.2%
inactive: [2] 14.6% | [3] 35.5% | [4] 12.1% | [5] 15.3% | [6] 15.8%

CC(=O)OC1[C@H](OC(C)=O)C2=C(C)[C@@H](OC(C)=O)C[C@@]2(C(C)(C)O)[C@@H](OC(C)=O)[C@H]2[C@@]1(C)[C@@H](OC(C)=O)CC(OC(C)=O)[C@]21CO1 (stereo partly drawn)
inactive: [1] 3.4% | [2] 29.9% | [3] -20.3% | [4] 7.05% | [5] -32.8% | [6] -59%

Cc1c2oc3c(C)ccc(C(=O)NCCc4ccco4)c3nc-2c(C(=O)NCCc2ccco2)c(N)c1=O
inactive: [1] 39.5% | [2] 7.85% | [3] 12.8% | [4] 15.7% | [5] 0.75% | [6] 44.4%

COc1ccc(C(=O)C(c2ccc(OC)cc2)C2(O)C(=O)Nc3ccc([N+](=O)[O-])cc32)cc1 (stereo not drawn)
inactive: [1] -7.65% | [2] 1.95% | [3] 6.2% | [4] 18.5% | [5] 5.65% | [6] 1.4%
